Screens as filed in PubChem.
A selection: hits, their analogues and other compounds. The true share with any hit is near 3.3%.
697 NFkB inh = inhibitors of PMA/ionomycin-induced NF-kB reporter, 697 cells, primary screen, B-cell NF-kB inhibitor project, cell-based, luminescence, uHTS; 697 B-cell NF-kB luciferase reporter, 16 h; inhibition, % at 4 µM; 330,000 tested, 0.33% active; in the data active = inhibition above about 35%
Jurkat NFkB inh = inhibitors of induced NF-kB luciferase reporter, primary screen, TCR NF-kB activation inhibitor project, cell-based, luminescence, uHTS. Jurkat, PMA/ionomycin-induced NF-kB luciferase reporter. inhibition, % at 4 µM. 330,000 tested, 0.53% active. AID 435003, 2010; in the data active = inhibition above about 50%
SMARCA2 activ = SMARCA2 (BRM) function activators, primary screen, cell-based, luminescence, high throughput; MG213 cells, MMTV-luciferase reporter, dexamethasone, overnight; activation, % at 9.1 µM; 370,000 tested, 1% active; AID 652017, 2013; in the data active = activation above about 7.8%;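 also: 0% = vehicle wells and 100% = reference activator wells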
esBAF inh = Bmi1 luciferase reporter increase in mESCs, primary screen, esBAF inhibitor project, mouse ES cells, Bmi1 luciferase knock-in, single point | 24 h; 100% = twice the neutral-well signal | reporter increase, % at 12.5 µM | 350,000 tested, 2% active | AID 602393, 2012; in the data active = activation above about 40%;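 also: 0% = median of the plate's neutral control wells and 100% = double that signal; a rise in the Bmi1 reporter signal indicates esBAF inhibition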
Gli-Sufu block = Gli-Sufu pathway antagonists, primary screen, luciferase luminescence, Sufu-KO-LIGHT cells, uHTS | inhibition, % at 5 µM | 340,000 tested, 0.74% active | AID 588413, 2011 | Sufu-KO-LIGHT fibroblasts, Gli luciferase reporter luminescence;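 active = inhibition above about 55%, limit read from the data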;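 also: 0% = DMSO-treated cells and 100% = wells with medium but no cells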
An asterisk follows results filed as active; ? = inconclusive; . = not tested or not shown.

SMILES | 697 NFkB inh | Jurkat NFkB inh | SMARCA2 activ | esBAF inh | Gli-Sufu block
CSc1ccc(CNc2ccc(C)c(C)c2)cc1 | -14 | -32 | 3 | 59* | -35
O=C(C[C@H]1CC[C@H](NC(=O)C2CC2)[C@H](CO)O1)NCc1ccncc1 | . | . | . | 0 | .
Cc1ccsc1C(=O)OCC(=O)c1ccc[nH]1 | -15 | -42 | 2 | 48* | -68
Clc1cccc(CNc2ccn3nc(-c4cccc(Cl)c4)cc3n2)c1 | . | . | 7 | 58* | .
C/C=C/c1ccc2c(c1)O[C@@H](CN(C)C(=O)Cc1ccncc1)[C@H](C)CN([C@H](C)CO)S2(=O)=O | . | . | . | 7 | .
CCc1ccn2cc(-c3cc(-c4ccccc4)no3)nc2c1 | -32 | 29 | -9 | -82 | 56*
Cc1noc(C)c1NC(=O)Nc1ccc2c(c1)C(=O)N([C@H](C)CO)C[C@H](C)[C@H](CN(C)C(=O)NC(C)C)OCCCC[C@@H](C)O2 | . | . | . | 2 | .
O=C(Nc1cccc(-c2cn3c(n2)SCC3)c1)c1ccc2ccccc2n1 | -123 | -79 | 0 | 60* | -78
CCC(=O)Nc1ccc2c(c1)C(=O)N(C)C[C@H](OC)[C@@H](C)CN(CCc1ccccc1)[C@@H](C)CO2 | . | . | . | 2 | .
O=C(COC(=O)c1cccnc1Cl)c1ccccc1 | -19 | -1 | 2 | 44* | -41
COc1ccccc1CNC(=O)C[C@H]1C[C@H]2c3cc(NC(=O)Nc4ccccc4F)ccc3O[C@H]2[C@H](CO)O1 | . | . | . | -2 | .
O=C(C[C@@H]1CC[C@@H](NC(=O)C2CC2)[C@H](CO)O1)Nc1ccccc1 | . | . | . | 1 | .
Cc1nc(NC(=O)c2ccc(Br)o2)ccc1Br | -26 | -19 | 2 | . | -19
C[C@H](NC(=O)C[C@@H]1CC[C@H](NC(=O)c2cccnc2)[C@H](CO)O1)c1ccccc1 | . | . | . | -3 | .
COc1ccccc1C(=O)COC(=O)C1(C)CC1(Cl)Cl (stereo not given) | -21 | -26 | 2 | 60* | -19
CC1(C)CC(NNCCC#N)=CC(=[N+]2CCCC2)C1 | 3 | -5 | -1 | -1 | 5
COc1ccc(CNC(=O)N(C)C[C@@H]2OCc3ccccc3-c3c(n(C)c4ccccc34)C(=O)N([C@H](C)CO)C[C@@H]2C)cc1 | . | . | . | 46* | .
CC(C)(CNC(=O)c1ccc(Br)o1)N1CCOCC1 | -3 | 7 | 2 | -6 | -2
COc1ccccc1-c1c(C(F)(F)F)oc2cc(OC(=O)c3ccc([N+](=O)[O-])cc3)ccc2c1=O | 9 | 4 | 1 | 67* | 0
COc1ccc(/[N+]([O-])=C/c2ccoc2)cc1 | -87 | -70 | 4 | 80* | -52
CCCCCCCC/C=C\CCCCCCCC(=O)NCCc1ccc(O)c(O)c1 | -80 | 22 | -9 | -47 | 57*
O=C(NCC1CCCO1)c1cc2ccccc2cc1O (stereo not given) | 12 | -35 | 1 | 57* | -6
COc1ccc(NC(=O)N(C)C[C@@H]2Oc3ccc(NS(=O)(=O)c4cccs4)cc3C(=O)N([C@@H](C)CO)C[C@@H]2C)cc1 | . | . | . | -4 | .
Cn1cc(Br)c(C(=O)N/N=C/c2cc3c(cc2Cl)OCO3)n1 | -29 | -35 | 3 | 47* | -43
CCOC(=O)c1c(Nc2ccccc2)sc(/C=C2\C=Nc3ccccc32)c1O | 11 | -7 | . | -8 | 10
SMILES | 697 NFkB inh | Jurkat NFkB inh | SMARCA2 activ | esBAF inh | Gli-Sufu block
O=C(NCCc1ccccc1)C1CCC(=O)N(CCCN2CCCC2=O)C1 (stereo not given) | -4 | 1 | -1 | 5 | 5
CC1(C)CC(=O)C=C(c2ccc(-c3ccccc3)cc2)C1 | -129 | -125 | 6 | 74* | -100
O=C(NCCc1ccccc1)c1cccc(NC(=O)C2CCCC2)c1 | . | . | 0 | 48* | -56
COc1ccc(-c2cc([C@H]3[C@H]4C=CC[C@@H](C)[C@@H]4C(=O)N3Cc3ccccc3)ccc2F)cc1OC | -2 | -4 | 3 | 48* | -3
O=C1[C@H]2[C@@H](c3ccccc3)N[C@]3(CCCN(Cc4ccco4)C3=O)[C@H]2C(=O)N1Cc1ccccc1 | . | . | 5 | 5 | .
Cc1cc(NC(=O)c2ccc(OCC3CCCO3)cc2)ccc1Br (stereo not given) | . | . | 0 | 71* | .
Cc1ccc(-c2cc(C(=O)Nc3cc(C)ccc3O)no2)cc1 | . | . | 3 | 33 | -17
O=C(C[C@H]1C=C[C@H](NC(=O)Nc2ccccc2)[C@H](CO)O1)NCc1cccc(F)c1 | . | . | . | 11 | .
O=C(C[C@@H]1CC[C@H]2[C@@H](COC[C@@H](O)CN2C(=O)c2cnccn2)O1)NCc1ccc(Oc2ccccc2)cc1 | . | . | . | 0 | .
COc1ccc(C(=O)/C=C/Nc2cccc(C)n2)cc1OC | -90 | -102 | 7 | 47* | 8
COC(=O)C[C@@H]1C[C@H]2c3cc(NC(=O)CC4CC4)ccc3O[C@H]2[C@H](CO)O1 | . | . | . | -1 | .
COc1cccc2sc3cc(C#Cc4ccccn4)ccc3c(=O)c12 | -29 | -23 | 4 | ? | -20
C[C@H](CO)N1C[C@H](C)[C@@H](CN(C)Cc2ccc3c(c2)OCCN3C)OCc2cn(nn2)CCCC1=O | . | . | . | -2 | .
CC1=NN(c2ccccc2)C(=O)C1N=Nc1cccc(O)c1 (stereo not given) | -43 | -83 | 5 | 52* | -7
O=C(NC(=S)NC1CCCC1)c1ccccc1 | -100 | -40 | 2 | 56* | -75
CCC(=O)N(C)C[C@H]1Oc2ncc(-c3ccccc3C)cc2C(=O)N([C@@H](C)CO)C[C@@H]1C | . | . | . | 10 | .
O=C(c1ccco1)n1c(=S)nc2ccccn21 | -81 | -57 | 7.9* | . | 4
COc1ccc(C)cc1Nc1n[n+](-c2ccccc2)c(-c2ccc(N(C)C)cc2)s1 | -33 | -12 | -2 | 10 | 61*
COc1ccc(S(=O)(=O)Nc2ccc3c(c2)C(=O)N([C@@H](C)CO)C[C@H](C)[C@H](CN(C)S(=O)(=O)c2ccc(C)cc2)O3)cc1 | . | . | . | 2 | .
Brc1ccc(-c2cn3c(n2)SCC3)cc1 | -187 | -52 | -2 | 58* | -75
COc1ccc(C(=O)C(c2ccccc2)N2CCOCC2)cc1 (stereo not given) | -2 | -1 | 1 | -13 | 8
CC(C)c1ccc(NC(=O)c2ccccc2NC(=O)C2CCCCC2C(=O)O)cc1 (stereo not given) | -78 | -51 | 6 | 64* | -18
C[n+]1c(-c2ccccc2)cc2c(=Cc3ccccc3)c3ccccc3n21 | . | . | -8 | . | 77*
Cc1ccccc1S(=O)(=O)Oc1ccc2ccc(O)cc2c1 | -56 | -26 | 2 | 74* | -4
C[C@@H]1CCCCO[C@H](CN(C)C(=O)Nc2ccc(F)cc2)[C@@H](C)CN([C@@H](C)CO)C(=O)c2cc(NS(=O)(=O)c3cn(C)cn3)ccc2O1 | . | . | . | -1 | .
Cc1cc(C(=O)O)ccc1-c1ccc(/C=C2\SC(=O)N(CC(=O)Nc3ccc4c(c3)OCO4)C2=O)o1 | 8 | 10 | 0 | 1 | .
COc1ccc(-c2cc([C@H]3[C@H]4C=CC[C@@H](C)[C@@H]4C(=O)N3Cc3ccccc3)ccc2F)cc1 | 12 | 6 | 1 | -2 | -5
